Drawing on PubChem BioAssay AID559 (PCMD, 2006), this text covers inhibition for 21 compounds.

Structures are written as SMILES. Hit rate of the full screen: of about 62,000 compounds, about 100 (0.2%) were called active. The sample holds actives, similar compounds and a random draw of the others, so the mix is not that of the screen. A number with no mark means an inactive call. Cut-off read from the data, not from the text of the source: active = inhibition above about 20%; inactive = the rest.

DNA-directed RNA polymerase subunit beta (Escherichia coli (strain K12)), sequence (P0A8V2 whole entry, looked up): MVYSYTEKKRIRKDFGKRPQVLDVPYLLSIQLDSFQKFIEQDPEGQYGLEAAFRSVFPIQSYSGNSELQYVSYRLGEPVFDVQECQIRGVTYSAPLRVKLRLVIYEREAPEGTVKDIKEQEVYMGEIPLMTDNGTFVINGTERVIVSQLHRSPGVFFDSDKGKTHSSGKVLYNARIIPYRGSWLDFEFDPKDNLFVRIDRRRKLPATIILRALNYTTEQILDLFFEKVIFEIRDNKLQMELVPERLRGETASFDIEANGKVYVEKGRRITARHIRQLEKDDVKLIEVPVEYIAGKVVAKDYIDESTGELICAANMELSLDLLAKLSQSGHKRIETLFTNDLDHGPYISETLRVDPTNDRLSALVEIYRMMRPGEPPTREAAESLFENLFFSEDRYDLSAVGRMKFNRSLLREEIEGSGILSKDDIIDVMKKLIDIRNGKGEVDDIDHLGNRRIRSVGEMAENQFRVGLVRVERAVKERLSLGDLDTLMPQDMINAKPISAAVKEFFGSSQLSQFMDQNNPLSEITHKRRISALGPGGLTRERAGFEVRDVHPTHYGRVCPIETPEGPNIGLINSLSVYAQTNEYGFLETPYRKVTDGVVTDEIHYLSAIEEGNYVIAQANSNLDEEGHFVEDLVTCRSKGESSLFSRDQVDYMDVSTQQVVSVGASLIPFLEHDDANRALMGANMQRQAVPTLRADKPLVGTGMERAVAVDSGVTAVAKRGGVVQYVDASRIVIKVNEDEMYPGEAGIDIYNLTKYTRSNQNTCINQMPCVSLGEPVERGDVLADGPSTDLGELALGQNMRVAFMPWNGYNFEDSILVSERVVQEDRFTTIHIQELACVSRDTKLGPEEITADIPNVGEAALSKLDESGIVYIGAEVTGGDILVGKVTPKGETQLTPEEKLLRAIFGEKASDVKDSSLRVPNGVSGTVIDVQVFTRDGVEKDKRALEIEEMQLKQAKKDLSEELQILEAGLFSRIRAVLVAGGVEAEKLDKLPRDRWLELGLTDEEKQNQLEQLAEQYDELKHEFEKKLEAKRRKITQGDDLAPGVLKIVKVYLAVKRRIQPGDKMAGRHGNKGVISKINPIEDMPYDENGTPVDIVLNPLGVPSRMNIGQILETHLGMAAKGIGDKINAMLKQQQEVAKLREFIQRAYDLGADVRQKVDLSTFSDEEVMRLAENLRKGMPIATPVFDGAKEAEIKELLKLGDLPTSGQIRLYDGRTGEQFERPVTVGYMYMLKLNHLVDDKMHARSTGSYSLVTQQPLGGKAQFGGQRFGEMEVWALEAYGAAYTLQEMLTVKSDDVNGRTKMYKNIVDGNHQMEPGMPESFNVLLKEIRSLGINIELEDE

This assay concerns the target DNA-directed RNA polymerase subunit beta (Escherichia coli (strain K12)) (UniProt P0A8V2). Kind of assay: E. coli RNAP inhibitors, biochemical (AID 559).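 Note: 0% = enzyme without compound and 100% = no enzyme blank.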 Particulars: fluorescence transcription assay, hits give high values,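 tested at 10 µM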.
For `CC(=O)OCc1cc(=O)n(C)c(=O)n1C`, the inhibition (as a rule, the change of the read-out against control, counted positive when it falls) was -0.42%. In the case of `Fc1ccccc1OCCCCn1cncn1`, the inhibition is 2.62%. With `COCCNC(=O)CN1C(=O)CSc2ncccc21` the figure was 2.28%. Turning to `O=C(c1ccc2c(c1)N(Cc1ccc(F)cc1)C(=O)CS2)N1CCOCC1`, the inhibition was -0.9%. Take `CCc1c(C)sc(NC(=O)c2ccc(Br)o2)c1C(=O)OC`: the inhibition is 3.85%.

`CN1CCN(CCCNC(=O)c2cc3c(=O)oc4ccccc4c3s2)CC1`: the inhibition is 7.32%. Consider `NC(=O)C1CCN(C(=O)c2ccc(C(F)(F)F)cc2)CC1`, for which the inhibition is 2.29%.

With `COc1ccc(-n2nnc3c(=O)n(CC(=O)OCc4ccccc4)cnc32)cc1`, the inhibition is 1.78%. In the case of `C=CCNc1nnc(SCC(=O)N2CCCCC2)c2ccccc12`, the inhibition was 5.18%. For `CCOc1cc(-c2nc3cc(C)ccn3c2NCC2CCCO2)ccc1O` (stereo unspecified), the inhibition was 6.06%. `c1ccc(CCc2nc(-c3ccncc3)no2)cc1`: the inhibition was 8.17%. Turning to `CCc1cccc2c3c([nH]c12)C(CC)(CC(=O)O)OCC3` (stereo unspecified), the inhibition was 8.22%. For the compound `CC(C)N(C(=O)Cn1c(SCC(=O)N2CCN(c3ccccc3)CC2)nc2ccccc21)C(C)C`, the inhibition is 5.85%. For `O=C(CN1C(=O)C2C3C=CC(C3)C2C1=O)NCC1COc2ccccc2O1` (stereo unspecified), the inhibition was -8.67%. Take `CCC12CN3CC(CC)(CN(C1)C31C(=O)N(C)c3ccc(C)cc31)C2=O` (stereo unspecified): the inhibition is 9.74%. For the compound `Cc1cc(C(=O)COC(=O)CCCN2C(=O)c3ccccc3C2=O)c(C)n1C`, the inhibition is 4.5%. On to `O=C(CCCN1C(=O)CCC1=O)Nc1ccc(Cl)c(C(F)(F)F)c1`, for which the inhibition is -1.3%. With `Cc1nc2c(-c3ccccc3)c(C)[nH]n2c(=O)c1Cl` the figure was 0.3%.

`O=C(O)C1OC(C(=O)O)C2C1C(F)(F)C2(F)F` (stereo unspecified): the inhibition was 3.61%.

Turning to `O=C(COC(=O)c1ccccc1C(=O)c1ccccc1)c1ccco1`, the inhibition is 4.61%. As to `CC(C)(C)NC(=O)NC(=O)COC(=O)Cn1c(C(F)(F)F)nc2ccccc21`, the inhibition was -0.99%.
